Measurements taken from PubChem BioAssay AID1159580 (chemical genetic matrix, 2015).
About 2,000 (36%) of roughly 5,500 compounds were called active. Not shown: some 18% with an inconclusive outcome. No stated cut-off is given here; in the data, active means normalized growth mostly below about 0.91 (no sharp cut-off); inconclusive means no clear call, values can overlap the other calls; inactive means mostly above about 0.92. Some of the results follow.

Experiment: chemical genetic growth profiling, strain panel (AID 1159580);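 further: tested at 20 µM; growth read once vehicle control cultures reached saturation at 30 °C; 1 = growth at the plate median or of vehicle wells; lower values mean less growth of the strain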
Settings: growth OD

Measured: normalized growth

CC1(C)C(=O)C=C[C@@]2(C)C1C[C@@H](O)[C@]1(C)C2CC[C@@]2(C)[C@H](c3ccoc3)OC(=O)[C@H]3O[C@]321 (stereo partly specified)
inactive: S. cerevisiae deletion strains, locus YJR066W, strain TOR1, active compounds read low 0.938 | S. cerevisiae deletion strains, locus YKL009W, strain mrt4, active compounds read low 0.95 | S. cerevisiae deletion strains, locus YKL068W, active compounds read low 0.973 | S. cerevisiae deletion strains, locus YKL085W, strain MDH1 (second series), active compounds read low 0.973 | S. cerevisiae deletion strains, locus YKL085W, strain MDH1, active compounds read low 0.973 | S. cerevisiae deletion strains, locus YKL160W, strain elf1, active compounds read low 1 | S. cerevisiae deletion strains, locus YKL190W, strain CNB1, active compounds read low 0.983 | S. cerevisiae deletion strains, locus YKR001C, strain vps1, active compounds read low 0.963 | S. cerevisiae deletion strains, locus YKR026C, strain gcn3, active compounds read low 0.995 | S. cerevisiae deletion strains, locus YKR091W, strain srl3, active compounds read low 0.989 | S. cerevisiae deletion strains, locus YLL001W, strain dnm1, active compounds read low 1.01 | S. cerevisiae deletion strains, locus YLL026W, active compounds read low 1 | S. cerevisiae deletion strains, locus YLL041C, strain sdh2, active compounds read low 0.992 | S. cerevisiae deletion strains, locus YLR027C, strain aat2, active compounds read low 1.02 | S. cerevisiae deletion strains, locus YLR039C, strain RIC1, active compounds read low 0.972 | S. cerevisiae deletion strains, locus YLR058C, strain SHM2, active compounds read low 0.959 | S. cerevisiae deletion strains, locus YLR102C, strain apc9, active compounds read low 0.983 | S. cerevisiae deletion strains, locus YLR113W, strain HOG1, active compounds read low 0.991 | S. cerevisiae deletion strains, locus YLR221C, strain rsa3, active compounds read low 1 | S. cerevisiae deletion strains, locus YLR258W, strain gsy2, active compounds read low 1.03 | S. cerevisiae deletion strains, locus YLR262C, strain YPT6 (second series), active compounds read low 0.992 | S. cerevisiae deletion strains, locus YLR262C, strain YPT6, active compounds read low 0.962 | S. cerevisiae deletion strains, locus YLR268W, strain sec22, active compounds read low 0.952 | S. cerevisiae deletion strains, locus YLR320W, strain mms22, active compounds read low 1.01 | S. cerevisiae deletion strains, locus YLR330W, strain CHS5, active compounds read low 0.987 | S. cerevisiae deletion strains, locus YLR342W, strain FKS1 (second series), active compounds read low 1.02 | S. cerevisiae deletion strains, locus YLR342W, strain FKS1, active compounds read low 1.02 | S. cerevisiae deletion strains, locus YLR357W, strain rsc2, active compounds read low 0.965 | S. cerevisiae deletion strains, locus YLR370C, strain arc18, active compounds read low 0.996 | S. cerevisiae deletion strains, locus YLR371W, strain rom2, active compounds read low 0.99 | S. cerevisiae deletion strains, locus YLR384C, strain iki3, active compounds read low 1 | S. cerevisiae deletion strains, locus YLR418C, strain cdc73, active compounds read low 0.933 | S. cerevisiae deletion strains, locus YML016C, strain PPZ1, active compounds read low 0.98 | S. cerevisiae deletion strains, locus YML032C, strain rad52, active compounds read low 0.971 | S. cerevisiae deletion strains, locus YML120C, strain ndi1, active compounds read low 1 | S. cerevisiae deletion strains, locus YML124C, strain tub3, active compounds read low 0.989 | S. cerevisiae deletion strains, locus YMR058W, strain fet3, active compounds read low 0.996 | S. cerevisiae deletion strains, locus YMR078C, strain ctf18, active compounds read low 0.982 | S. cerevisiae deletion strains, locus YMR125W, strain sto1, active compounds read low 0.984 | S. cerevisiae deletion strains, locus YMR129W, active compounds read low 1.01 | S. cerevisiae deletion strains, locus YMR205C, strain PFK2, active compounds read low 0.999 | S. cerevisiae deletion strains, locus YMR223W, strain ubp8, active compounds read low 0.997 | S. cerevisiae deletion strains, locus YMR231W, strain pep5, active compounds read low 0.992 | S. cerevisiae deletion strains, locus YMR307W, strain GAS1, active compounds read low 0.954 | S. cerevisiae deletion strains, locus YNL067W, strain RPL9B, active compounds read low 1.01 | S. cerevisiae deletion strains, locus YNL071W, strain lat1, active compounds read low 1 | S. cerevisiae deletion strains, locus YNL183C, strain NPR1, active compounds read low 0.963 | S. cerevisiae deletion strains, locus YNL209W, strain ssb2, active compounds read low 1 | S. cerevisiae deletion strains, locus YNL233W, strain BNI4, active compounds read low 1.01 | S. cerevisiae deletion strains, locus YNL248C, strain rpa49, active compounds read low 0.917 | S. cerevisiae deletion strains, locus YNL250W, strain rad50, active compounds read low 1 | S. cerevisiae deletion strains, locus YNL271C, strain bni1, active compounds read low 0.984 | S. cerevisiae deletion strains, locus YNL298W, strain CLA4, active compounds read low 0.995 | S. cerevisiae deletion strains, locus YNL307C, strain MCK1, active compounds read low 0.989 | S. cerevisiae deletion strains, locus YNL322C, strain KRE1 (second series), active compounds read low 1.01 | S. cerevisiae deletion strains, locus YNR049C, strain mso1, active compounds read low 0.993 | S. cerevisiae deletion strains, locus YNR052C, strain pop2, active compounds read low 0.992 | S. cerevisiae deletion strains, locus YOL012C, strain htz1 0.797 | S. cerevisiae deletion strains, locus YOL147C, strain pex11, active compounds read low 0.997 | S. cerevisiae deletion strains, locus YOR001W, strain rrp6, active compounds read low 0.986 | S. cerevisiae deletion strains, locus YOR061W, strain CKA2, active compounds read low 0.952 | S. cerevisiae deletion strains, locus YOR069W, strain VPS5, active compounds read low 0.992 | S. cerevisiae deletion strains, locus YOR070C, strain gyp1, active compounds read low 1.03 | S. cerevisiae deletion strains, locus YOR080W, strain dia2, active compounds read low 1.01 | S. cerevisiae deletion strains, locus YOR083W, strain WHI5, active compounds read low 1 | S. cerevisiae deletion strains, locus YOR106W, strain vam3, active compounds read low 0.996 | S. cerevisiae deletion strains, locus YOR136W, strain idh2, active compounds read low 0.975 | S. cerevisiae deletion strains, locus YOR144C, strain elg1, active compounds read low 0.986 | S. cerevisiae deletion strains, locus YOR184W, strain ser1, active compounds read low 0.896 | S. cerevisiae deletion strains, locus YOR231W, strain MKK1, active compounds read low 0.954 | S. cerevisiae deletion strains, locus YOR265W, strain rbl2, active compounds read low 1.01 | S. cerevisiae deletion strains, locus YOR270C, strain vph1, active compounds read low 0.97 | S. cerevisiae deletion strains, locus YOR290C, strain snf2, active compounds read low 1 | S. cerevisiae deletion strains, locus YOR316C, strain cot1, active compounds read low 0.985 | S. cerevisiae deletion strains, locus YPL051W, strain arl3, active compounds read low 1.02 | S. cerevisiae deletion strains, locus YPL078C, strain atp4, active compounds read low 1 | S. cerevisiae deletion strains, locus YPL106C, strain sse1, active compounds read low 1.03 | S. cerevisiae deletion strains, locus YPL240C, strain hsp82, active compounds read low 1 | S. cerevisiae deletion strains, locus YPL241C, strain CIN2, active compounds read low 0.98 | S. cerevisiae deletion strains, locus YPL256C, strain CLN2, active compounds read low 0.945 | S. cerevisiae deletion strains, locus YPR119W, strain clb2, active compounds read low 0.985 | S. cerevisiae deletion strains, locus YPR141C, strain kar3, active compounds read low 0.985 | S. cerevisiae deletion strains, locus YPR163C, strain tif3, active compounds read low 0.98 | S. cerevisiae deletion strains, locus YPR167C, strain met16, active compounds read low 0.99 | S. cerevisiae deletion strains, strain wtn01, active compounds read low 0.96 | S. cerevisiae strains, strain wild type, active compounds read low 0.97
